“And” between values parts separate entries of the source, which are not always exact repeats. Equal entries are not always repeated. The source made the active and inactive calls. Cut-off read from the data, not from the text of the source, unless noted: active = inhibition above about 80%; inactive = the rest.
Tests used:
[1] = molecular target: NAD(+) hydrolase SARM1 (Homo sapiens) (UniProt Q6SZW1); assay: SARM1 TIR NADase inhibitors, cell lysate, NAD-Glo luminescence (AID 1508614;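 active = compound whose remaining NAD level is above about 45 nM, limit read from the data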;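 note: higher remaining NAD means stronger inhibition of SARM1 NADase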); settings: SAM-TIR HEK293T lysate NADase, at 1 µM, stronger effect = higher value
Chain of NAD(+) hydrolase SARM1 (Homo sapiens) (Q6SZW1 whole entry, looked up): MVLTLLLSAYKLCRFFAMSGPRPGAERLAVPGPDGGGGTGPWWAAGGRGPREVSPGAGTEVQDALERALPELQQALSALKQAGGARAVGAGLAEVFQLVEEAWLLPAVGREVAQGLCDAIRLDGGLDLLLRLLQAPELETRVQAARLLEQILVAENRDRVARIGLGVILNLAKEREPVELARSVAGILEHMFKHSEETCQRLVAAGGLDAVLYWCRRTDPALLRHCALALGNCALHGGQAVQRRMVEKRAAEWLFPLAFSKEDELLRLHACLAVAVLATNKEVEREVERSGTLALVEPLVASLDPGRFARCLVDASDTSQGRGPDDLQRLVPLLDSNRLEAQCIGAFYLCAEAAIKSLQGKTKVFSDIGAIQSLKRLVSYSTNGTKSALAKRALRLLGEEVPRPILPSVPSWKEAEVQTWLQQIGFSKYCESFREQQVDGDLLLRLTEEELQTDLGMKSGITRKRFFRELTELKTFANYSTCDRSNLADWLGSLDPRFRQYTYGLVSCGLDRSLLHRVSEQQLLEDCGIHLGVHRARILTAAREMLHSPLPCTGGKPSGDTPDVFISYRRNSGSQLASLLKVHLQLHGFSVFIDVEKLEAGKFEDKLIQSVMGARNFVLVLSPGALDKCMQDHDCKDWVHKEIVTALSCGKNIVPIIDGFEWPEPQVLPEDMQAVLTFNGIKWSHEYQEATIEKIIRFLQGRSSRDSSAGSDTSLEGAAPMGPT

[2] = circadian clock period modulators, cell-based, LOPAC library, luminescence reporter (AID 2774; call rule not given here;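 note: values are relative to mean of DMSO wells on each plate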); settings: circadian reporter cells, at 7 µM, actives lie on both sides
[3] = hESC survival regulators, cell-based (AID 493140; call rule not given here;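 note: cells exposed to compounds for four days before counting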); settings: human embryonic stem cell survival screen; stronger effect = higher value
[4] = liver-stage malaria parasite growth inhibition, primary screen, cell-based, HepG2, luciferase luminescence, HepG2 viability (AID 624349; in the data active = parasite load remaining mostly below about 12%, no sharp cut-off; inactive = mostly above about 10%;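 note: 100% = mean of DMSO negative control wells on the same plate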); settings: P. berghei liver stage in HepG2, luciferase luminescence, concentration not given here; parasite load remaining: stronger effect = lower value; viability: measured here: HepG2 viability without parasites
[5] = viability rescue of complex I mutant cybrids, primary screen, cell-based, galactose medium, ATP luminescence (AID 1645843;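 active = z-score of at least 1.8 in each of two replicates, scored against plate mean and spread of sample wells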;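 note: positive z means more ATP and so rescue of galactose-driven cybrid death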); settings: complex I mutant cybrid cells, 72 h, stronger effect = higher value
[6] = molecular target: Mitogen-activated protein kinase 7 (Homo sapiens) (UniProt Q13164); assay: ERK5 transactivation activators in reporter cells, primary screen, cell-based, HTS (AID 1508626;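 active = luciferase signal above three times the same-plate solvent-only control wells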;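 note: luciferase driven by Gal4-ERK5 fusion binding five Gal4 sites before minimal TATA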); settings: HeLa Gal4-ERK5 transactivation, 18 h, at 5 µM, stronger effect = higher value
Chain of Mitogen-activated protein kinase 7 (Homo sapiens) (Q13164 whole entry, looked up, the tested form may be a part): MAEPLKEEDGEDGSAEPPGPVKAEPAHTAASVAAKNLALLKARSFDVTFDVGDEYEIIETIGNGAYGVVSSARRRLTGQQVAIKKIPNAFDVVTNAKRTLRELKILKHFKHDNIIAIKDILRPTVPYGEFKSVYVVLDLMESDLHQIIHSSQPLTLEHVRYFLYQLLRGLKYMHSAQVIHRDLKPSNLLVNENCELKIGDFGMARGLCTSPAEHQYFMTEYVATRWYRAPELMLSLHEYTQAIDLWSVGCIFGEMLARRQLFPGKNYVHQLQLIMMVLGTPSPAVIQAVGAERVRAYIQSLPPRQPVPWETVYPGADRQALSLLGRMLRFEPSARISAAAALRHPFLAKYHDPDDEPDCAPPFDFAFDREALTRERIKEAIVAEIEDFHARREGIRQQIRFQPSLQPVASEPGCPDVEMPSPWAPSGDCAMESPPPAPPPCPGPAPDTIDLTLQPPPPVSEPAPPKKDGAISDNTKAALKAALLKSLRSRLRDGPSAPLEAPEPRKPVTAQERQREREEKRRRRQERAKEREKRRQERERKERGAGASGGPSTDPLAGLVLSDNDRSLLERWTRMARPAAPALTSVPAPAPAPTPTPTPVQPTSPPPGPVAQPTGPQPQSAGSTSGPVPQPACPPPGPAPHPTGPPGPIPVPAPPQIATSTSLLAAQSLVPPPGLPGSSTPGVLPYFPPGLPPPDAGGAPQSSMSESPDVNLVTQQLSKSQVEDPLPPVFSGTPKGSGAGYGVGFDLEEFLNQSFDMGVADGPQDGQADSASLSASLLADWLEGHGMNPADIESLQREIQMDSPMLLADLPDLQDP

[7] = kinase inhibitors against Plasmodium liver-stage infection, cell-based, known kinase inhibitor set, luminescence, hepatoma host viability (AID 624392; call rule not given here;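 note: infected cells incubated roughly two days before readout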); settings: Plasmodium liver stage in hepatoma cells, luciferase luminescence, concentration not given here; liver cell % of control: measured here: host liver cell viability; parasite % of control: stronger effect = lower value
[8] = tested on: Hepatitis C virus NS3 helicase; assay: HCV NS3 helicase inhibitors, primary screen, biochemical, fluorescence polarization, LOPAC1280 library (AID 687035; in the data active = inhibition above about 37%); settings: Purified HCV NS3 helicase, Cy5-dT15 ssDNA binding fluorescence polarization; stronger effect = higher value; concentration not given here
[9] = Cy5 fluorescence quenching or enhancement artefacts, artefact control for HCV NS3 helicase inhibitor project, biochemical, LOPAC1280 (AID 687037; call rule not given here); settings: Cy5-DNA-NS3h complex fluorescence interference counterscreen
[10] = phospholipid biosynthesis inhibitors in animal cells, primary screen, cell-based, LOPAC library, screen 4 (AID 1347384; call rule not given here); settings: phospholipid biosynthesis inhibition screen, at 10 µM
[11] = LFS_MB_1R medulloblastoma cell growth inhibition, synergistic combos for chromothripsis tumors, cisplatin or BGB combos (AID 1671452); settings: LFS_MB_1R medulloblastoma cells, stronger effect = higher value;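 note: cells exposed for 96 hours before readout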
[12] = CRL2098 osteosarcoma cell growth inhibition, synergistic combos for chromothripsis tumors, BGB or cisplatin IC20 combos (AID 1671454); settings: CRL2098 osteosarcoma cells, drug combinations, stronger effect = higher value;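 note: cells exposed for 96 h before readout; 0% = vehicle DMSO and 100% = killing by high DMSO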
[13] = HD-MB03 medulloblastoma cell growth inhibition, synergistic combos for chromothripsis tumors, BGB or cisplatin IC20 combos (AID 1671455; in the data active = inhibition above about 83%;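 note: 0% = vehicle DMSO and 100% = high DMSO as cytotoxic control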); settings: HD-MB03 medulloblastoma cells, stronger effect = higher value
[14] = UWB1.289 ovarian carcinoma cell growth inhibition, synergistic combos for chromothripsis tumors, BGB or cisplatin combos (AID 1671456); settings: UWB1.289 ovarian carcinoma cells, stronger effect = higher value;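 note: cells exposed to compound for four days; 0% = vehicle DMSO and 100% = killing by high DMSO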
[15] = LFS_MB_2R medulloblastoma cell growth inhibition, synergistic combos for chromothripsis tumors, cisplatin combos (AID 1671457); settings: LFS_MB_2R medulloblastoma cells, stronger effect = higher value;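 note: cells exposed to compound for four days before readout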
[16] = UWB1.289_BRCA1 ovarian cancer growth, cell-based, BGB or cisplatin combinations (AID 1671459); settings: UWB1.289 BRCA1 ovarian carcinoma, drug combinations, stronger effect = higher value
[17] = human astrocyte viability loss, single and combined drugs, cytotoxicity control for chromothriptic childhood tumor combination screen, cell-based, BGB or cisplatin IC20 combos (AID 1671460); settings: Human astrocytes, drug combinations, stronger effect = higher value;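 note: cells exposed to compounds for 96 hours before viability readout; 0% = vehicle and 100% = killing control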
[18] = measured here: combination with BGB IC40, at 0.05 µM
[19] = measured here: combination with cisplatin, at 0.5 µM
[20] = measured here: combination with cisplatin, at 5 µM
[21] = measured here: combination with BGB at IC20, at 0.5 µM
[22] = measured here: combination with cisplatin at IC20, at 0.5 µM
[23] = measured here: combo with BGB at IC20, at 0.5 µM
[24] = measured here: combo with cisplatin at IC20, at 0.5 µM
[25] = measured here: inhibition with BGB combination, at 0.05 µM
[26] = measured here: inhibition with cisplatin combination, at 0.05 µM
[27] = BGB combination, concentration series, at 5 µM
[28] = cisplatin combination, concentration series, at 5 µM
[29] = measured here: combo with BGB IC20, at 0.5 µM
[30] = measured here: combo with cisplatin IC20, at 0.5 µM

CN(C)c1cc(NC(=O)CNC(C)(C)C)c(O)c2c1C[C@H]1C[C@H]3[C@H](N(C)C)C(=O)C(C(N)=O)=C(O)[C@@]3(O)C(=O)C1=C2O
remaining NAD [1]: 10 nM (inactive)

O=c1cc(-c2ccc(O)c(O)c2)oc2cc(O)cc(O)c12
period change [2]: 0.085 h (inactive)
survival [3]: 0.75 (inactive)
parasite load remaining [4]: 83% (inactive)
viability [4]: 96.4%

CC(C)CN(C[C@@H](O)[C@H](Cc1ccccc1)NC(=O)O[C@H]1CCOC1)S(=O)(=O)c1ccc(N)cc1
parasite load remaining [4]: 15.6% (inactive)
viability [4]: 75.5%
z-score [5]: 0.4 (inactive)

CCC(=O)OCC(=O)[C@@]1(OC(=O)CC)[C@@H](C)C[C@H]2[C@@H]3CCC4=CC(=O)C=C[C@]4(C)[C@@]3(F)[C@@H](O)C[C@@]21C
remaining NAD [1]: 10 nM (inactive)
luciferase signal [6]: 156 AU (inactive)

CN(C)N=Nc1nc[nH]c1C(N)=O
survival [3]: 12.2 (inactive)
parasite load remaining [4]: 83.6% (inactive) and 67% (inactive)
viability [4]: 97.7% and 78.1%

CC(C)(N)c1ccc(-c2nc3ccccc3nc2-c2ccccc2)cc1
liver cell % of control [7]: 41.6% and 76.6% and 85.6%
parasite % of control [7]: 0.22% (inactive) and 84.1% (inactive) and 92.8% (inactive)

Nc1nc(OCc2ccccc2)c2[nH]cnc2n1
period change [2]: -0.35 h (inactive)
inhibition [8]: -2% (inactive)
fluorescence ratio (interference) [9]: 0.9 (inactive)
outcome [10]: inactive
z-score [5]: -0.125 (inactive)

CN(C)Cc1ccc(-c2nc3cccc4c3n2CCNC4=O)cc1
inhibition ([11]; at 0.5 µM): -21.9% (inactive) and -12.8% (inactive)
inhibition [11, 18]: -8.61% and -31.3%
inhibition [11, 19]: -36.5% and -4.44%
inhibition [11, 20]: -20.1% and -27.3%
inhibition ([12]; at 0.5 µM): -12.7% (inactive) and -34.7% (inactive)
inhibition [12, 21]: 3.27% and -18.3%
inhibition [12, 22]: -10.7% and -61.5%
inhibition ([13]; at 0.5 µM): -4.1% (inactive) and -8.91% (inactive)
inhibition [13, 23]: -6.79% and -18.1%
inhibition [13, 24]: -1.2% and -11.2%
inhibition ([14]; at 0.5 µM): 2.77% (inactive) and -2.19% (inactive)
inhibition [14, 25]: -14.3% and 1.91%
inhibition [14, 26]: -5.64% and -29.4%
inhibition ([15]; at 0.5 µM): -22.3% (inactive) and -21% (inactive)
inhibition [15, 19]: -26.3% and -32%
inhibition [15, 20]: -30.5% and -31.6%
inhibition [16, 27]: 7.25% and 16.2%
inhibition ([16]; at 0.5 µM): 0.7% (inactive) and -0.32% (inactive)
inhibition [16, 28]: 5.02% and -8.46%
inhibition ([17]; at 0.5 µM): 3.46% (inactive) and 6.94% (inactive)
inhibition [17, 29]: 2.28% and -1.45%
inhibition [17, 30]: 8.6% and 1.46%

COc1cc(C(=O)NC2CCN(C)CC2)ccc1Nc1ncc2c(n1)N(C1CCCC1)CCC(=O)N2C(C)C
liver cell % of control [7]: 99.8%
parasite % of control [7]: 139% (inactive)

COC(=O)C1=CO[C@@H](O)[C@@H]2C(CO)=CC[C@H]12
inhibition [8]: -3% (inactive)
fluorescence ratio (interference) [9]: 1 (inactive)
outcome [10]: inactive
z-score [5]: -0.175 (inactive)

CO[C@H]1/C=C/O[C@@]2(C)Oc3c(C)c(O)c4c(O)c(c(/C=N\N5CCN(C6CCCC6)CC5)c(O)c4c3C2=O)NC(=O)/C(C)=C\C=C\[C@H](C)[C@H](O)[C@@H](C)[C@@H](O)[C@@H](C)[C@H](OC(C)=O)[C@@H]1C
inhibition ([11]; at 0.5 µM): -26.5% (inactive)
inhibition [11, 18]: 5.18%
inhibition [11, 19]: -21.5%
inhibition [11, 20]: -13.2%
inhibition ([12]; at 0.5 µM): -17.9% (inactive)
inhibition [12, 21]: -42.5%
inhibition [12, 22]: -28.1%
inhibition ([13]; at 0.5 µM): -12% (inactive)
inhibition [13, 23]: -9.84%
inhibition [13, 24]: -22%
inhibition ([14]; at 0.5 µM): 0.22% (inactive)
inhibition [14, 25]: -17.7%
inhibition [14, 26]: -11.8%
inhibition ([15]; at 0.5 µM): -7.15% (inactive)
inhibition [15, 19]: -29.8%
inhibition [15, 20]: -34%
inhibition [16, 27]: 4.16%
inhibition ([16]; at 0.5 µM): -5.57% (inactive)
inhibition [16, 28]: 10.5%
inhibition ([17]; at 0.5 µM): -10.7% (inactive)
inhibition [17, 29]: -21%
inhibition [17, 30]: -11%

NC[C@@H]1O[C@H](O[C@H]2[C@@H](O)[C@H](O[C@@H]3[C@@H](O)[C@H](N)C[C@H](N)[C@H]3O[C@H]3O[C@H](CN)[C@@H](O)[C@H](O)[C@H]3N)O[C@@H]2CO)[C@H](N)[C@@H](O)[C@@H]1O
parasite load remaining [4]: 49.2% (inactive) and 45.9% (inactive)
viability [4]: 48% and 104%
remaining NAD [1]: 10 nM (inactive)
luciferase signal [6]: 28 AU (inactive)
z-score [5]: 0.135 (inactive)
